A selection: hits, their analogues and other compounds. The true share with any hit is near 15%.
Pf growth 96h: P. falciparum growth inhibition at 96 hours. hit rate 6.9% among 320,000. Potency, µM (top dose mostly 28.7 µM), for inactives: at the highest dose activity change, negative = inhibition, actives largely listed as inhibitors. AID 504834. P. falciparum luciferase reporter growth, 96 h; also: potency is read from the fitted curve at half-maximal effect; % is scaled to controls: 0 for no effect and ±100 for the full control effect
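Plates of compound plus infected erythrocytes (2% hematocrit, 0.05% parasitemia final) incubate 96 hours, 37 C, 5% CO2. Detection reagent added; reduced luminescence from the parasites' luciferase reporter flags inhibition.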
Sm TGR inh: S. mansoni TGR enzyme inhibition | Potency, µM (series often up to 114 µM), without a hit: at the highest dose activity change, negative = inhibition, hits mostly inhibitors | AID 485364 | Q962Y6 | purified TGR, DTNB reduction, TNB absorbance 405 nm | hit rate 3% among 360,000; also: potency is read from the fitted curve at half-maximal effect; % is scaled to controls: 0 for no effect and ±100 for the full control effect; nearly all actives have a fitted effect of over 60% in size
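First, TGR (20 nM dispensed) and NADPH were mixed with compound. Second, a 15 min room-temperature incubation followed. Third, further NADPH and then DTNB were added to start the reaction. Finally, TNB absorbance was monitored kinetically.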
Pf growth 48h: P. falciparum growth inhibition at 48 hours (one generation); hit rate 5.9% among 310,000; Potency, µM (top dose mostly 28.7 µM), for the others: top-dose activity change, negative = inhibition, usual class: inhibitors; P. falciparum luciferase growth in erythrocytes, 48 h; also: potency is read from the fitted curve at half-maximal effect; % is scaled to controls: 0 for no effect and ±100 for the full control effect
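Luminescence readout; reporter = integrated firefly luciferase in P. falciparum. RBC culture at 2% hematocrit, 0.1% parasitemia final, 37 C/5% CO2; decreased signal taken as growth inhibition.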
SARS PLP yeast: inhibitors of SARS-CoV papain-like protease in yeast; hit rate 0.19% among 330,000; Potency, µM (top dose mostly 32.9 µM), for the others: at the top dose activity, positive = growth rescue, hits mostly activators; S. cerevisiae expressing SARS-CoV PLpro, growth rescue; AID 485353; calls by dose curve; also: potency is read from the fitted curve at half-maximal effect; 0% is about no effect; nearly all actives have a fitted effect of over 55% in size
HCV inhibitor: HCV inhibition; Huh7.5.1 HCVcc-Cre infection, luciferase reporter, 44 h; Potency, µM (doses to about 41.8 µM), inactives show at the top dose activity change, negative = inhibition, hits mostly inhibitors; hit rate 3.4% among 340,000; AID 651820; also: potency is read from the fitted curve at half-maximal effect; % is scaled to controls: 0 for no effect and ±100 for the full control effect
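Whole-lifecycle infectious HCVcc-Cre system; cells 1,000/well, compound then virus (~0.5 moi) added 4 h after plating, 44 h culture. Luciferase read 15 sec following 15 min substrate incubation, room temp.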
HCMV antiviral: inhibitors of human cytomegalovirus | HFF cells, HCMV-luciferase reporter, 72 h; active compounds read low | activity change, negative = inhibition, % at 57.5 µM | hit rate 4.5% among 410,000 | AID 1259415; in the data active = activity change below about -60%; inconclusive = no clear call, values can overlap the other calls; inactive = above about -39%; also: % is scaled to controls: 0 for no effect and ±100 for the full control effect
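Steps: HFFs plated, 16 h 37C; compounds added; HCMV-luciferase added to MOI 1 PFU/cell; 72 h 37C; OneGlo reagent, 5 min room temperature; luminescence read, normalized to controls.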
An asterisk follows results filed as active; ? = inconclusive; . = no result shown. Unless noted, calls follow the shape of the dose curve; as a rule, active = well fitted curve in the direction sought with a large enough effect; inconclusive = small, poorly fitted or top-dose-only effect, or another doubt; inactive = no such curve, though single readings can be large; an effect the other way counts as inactive or inconclusive.

SMILES | Pf growth 96h | Sm TGR inh | Pf growth 48h | SARS PLP yeast | HCV inhibitor | HCMV antiviral
Cc1cccc(-n2c(O)c(C=NCc3ccccn3)c3ccccc3c2=O)c1 | -21% | -10% | -24% | 4% | -5% | -16
Cc1ccc(S(=O)(=O)N2CCN(C(=O)CSc3nnc(C)s3)C2)cc1 | 4.1µM* | -4% | . | 5% | 9% | -10
CCOC(=O)c1c(C)[nH]c(C)c1S(=O)(=O)N1CCN(c2cccc(C(F)(F)F)c2)CC1 | . | 7% | . | . | . | -101*
CCN(CC)S(=O)(=O)N1CCC(C(=O)NCc2ccc3c(c2)OCO3)CC1 | 2.6µM* | 10% | -10% | 25% | 26% | -23
O=C(C1CCN(Cc2ccccc2O)CC1)N1CCN(Cc2ccc3c(c2)OCO3)CC1 | ? | -16% | -25% | ? | ? | -65*
CC[C@@]1(c2ccccc2)NC(=O)N(C)C1=O | -22% | . | -19% | . | . | .
Cc1cc(Cl)ccc1NC(=O)/C=N/O | 3% | 0% | 1.9µM* | -1% | 10% | 3
Cc1c(C(=O)NCC(c2ccco2)N2CCCC2)sc2ccccc12 (stereo unspecified) | . | . | . | . | -9% | -5
CC[C@@H]1C=C(C(=O)O)[C@H](c2ccc3c(c2)OCO3)N1S(=O)(=O)c1ccc(C)cc1 | . | . | . | 4% | 32µM* | 36
COc1ccc(NC(=S)Nc2ccccn2)c(OC)c1 | 76% | ? | 71% | -5% | 11µM* | -7
COc1ccc(S(=O)(=O)n2nc(OC(=O)c3ccncc3)cc2N)cc1 | 75% | 5µM* | 33% | 1% | 43% | -22
CCOc1ccc(NC(=O)CN(c2cc(C)cc(C)c2)S(=O)(=O)c2c(C)noc2C)cc1 | ? | -17% | 7% | -5% | ? | 48
C[C@H]1CCC[C@@H](O)CCC/C=C/c2cc(O)cc(O)c2C(=O)O1 | 1% | 2% | 81% | 2% | . | -105*
COc1cc2c(cc1OC)n(CC(=O)NC1CCCCCC1)n1c(C)cc(=O)nc21 | 5.9µM* | -11% | 19% | -4% | -1% | ?
C/C(=N\NC(=O)c1ccc(NS(=O)(=O)c2cccs2)cc1)c1ccccn1 | 12µM* | -10% | ? | -1% | ? | .
Cc1cccc(C(c2sc3nc(-c4ccco4)nn3c2O)N2CCN(Cc3ccccc3)CC2)c1 (stereo unspecified) | . | 1% | . | . | . | 70
CCOC(=O)/C(C#N)=C/Nc1ccccc1NS(=O)(=O)c1cccc(C(C)=O)c1 | ? | -7% | ? | 1% | 8% | -16
Cc1c(N)cc2c(c1N)C(C)(C)CC2(C)C | . | . | . | . | 1% | -3
CN1CCc2c(sc(NC(=O)C3CCCN3S(=O)(=O)c3ccc(Cl)s3)c2C(N)=O)C1 (stereo unspecified) | ? | 4% | ? | 5% | -24% | -9
Cn1cc(CCNC(=O)N2CCOC2=O)c2ccccc21 | . | . | . | . | . | 18
COc1ccccc1N1CCN(C(=O)c2cc(-c3cccc(Cl)c3)on2)CC1 | 5% | 0% | 38% | -3% | ? | -8
C=CCNc1nc(NCc2ccco2)nc(OCC)n1 | 6% | -22% | 5% | -5% | 1% | -22
COc1ccc(NC(=O)CN2C(=O)COc3ccc(S(=O)(=O)Nc4ccccc4)cc32)cc1 | . | 4% | . | . | . | 10
O=C(c1cccc(Cl)c1)N1CCN(C2CCCCC2)CC1 | 34% | 9% | 1% | 5% | 1% | 12
Cc1cccnc1CN1CCN(C(=O)c2cc(COc3ccc4ncccc4c3)on2)CC1 | ? | -2% | 8% | 0% | 4µM* | -83*
SMILES | Pf growth 96h | Sm TGR inh | Pf growth 48h | SARS PLP yeast | HCV inhibitor | HCMV antiviral
Cc1ccccc1NC(=O)c1ccc2nc(Cc3ccccc3)oc2c1 | . | -1% | . | . | . | -30
O=C(OC1CCOC1=O)C1CCN(S(=O)(=O)c2c(Cl)cccc2Cl)CC1 (stereo unspecified) | 9% | -12% | ? | -2% | 9% | -20
O=[N+]([O-])c1ccc(C2=NN(c3ccccc3)C(c3ccco3)C2)cc1 (stereo unspecified) | ? | ? | ? | -2% | -2% | 1
CC(=O)c1ccc(N2CCN(C(=O)c3cn(C)c(=O)c4c3c3ccccc3n4C)CC2)cc1 | . | 0% | . | . | . | 23
CCc1nnc(NC(=O)CSc2ncnc3c2cnn3-c2ccc(OC)cc2)s1 | 0.0037µM* | 0% | 57% | 0% | -12% | 85
COc1ccc(-c2cn3nc(SCC(=O)Nc4ccc(C)c(Cl)c4)ccc3n2)cc1 | . | 5% | . | . | . | 66
COc1ccccc1NC(=O)CSc1nc2sc(C)c(C)c2c(=O)n1C | ? | -2% | -1% | 7% | 10µM* | 10
CCN(C(=O)COC(=O)CCOc1ccc(C(C)(C)C)cc1)c1c(N)n(Cc2ccccc2)c(=O)[nH]c1=O | . | . | . | . | -8% | -66*
COc1ccccc1NC(=O)Nc1ccc2c(c1)nnn2C | 9.3µM* | -14% | . | 9% | -1% | 35
COc1ccccc1NS(=O)(=O)c1cc(NC(=O)c2ccc(Cl)nc2)ccc1Cl | 3.3µM* | -12% | 1.7µM* | -3% | 7.1µM* | -98*
COc1ccc(CN2CCC(Oc3ccc(C(=O)N4CCCC4)cc3)CC2)c(F)c1 | ? | -8% | 10% | -2% | -15% | -11
COc1cc2c3c(c1)C1(C(=O)N3C(C)(C)C=C2C)C(C#N)=C(N)Oc2cc(O)ccc21 (stereo unspecified) | . | -8% | ? | . | -8% | 14
CC1(C(=O)Nc2ccc3c(c2)OCCO3)CSCC(=O)N1CC(F)(F)F (stereo unspecified) | . | . | . | . | . | 8
CN(C(=S)NC(=O)/C=C/c1ccc(F)cc1)C1CCCCC1 | ? | -9% | ? | 10% | 4% | -76*
COC(=O)c1c(Oc2ccc(Br)cc2)nnc(-c2ccccc2)c1-c1ccccc1 | . | 2% | . | . | . | -4
Cc1ccc2cccc(NC(=S)NC(=O)c3c(Br)cnn3C)c2n1 | ? | -20% | -8% | 1% | -13% | 69
CCCCC/C=C\C/C=C\CCCCCCCC(=O)O | 0% | . | -12% | . | . | .
Cc1c(C(c2ccc(Br)cc2)c2c(C)n(C)n(-c3ccccc3)c2=O)c(=O)n(-c2ccccc2)n1C | 20% | 2% | 0% | -3% | -4% | 41

Screening data from PubChem BioAssay.
